# Measured values: the supplement of paper PMC8728848
# This excerpt belongs to a sample that is enriched for the strongest signals.
# B1: rCnSL-proB (Clitocybe nebularis) (protein)
# chain: PTFSPIFALLAFLPFGTLASLLPQTQLVFRINPNLPGPNDVFVGYRGTNNVVGAIYERDGIKDTPMNNGADAELGPGSYITDDLFTAQIFASGSAGNNPGTTATVCKIYADGVQWRGAPKGYLPVLYFGNGQAAEQTRQTYLQGLDIPGTAIRFANLAKTPNQGPTAPRQMVVPSGGLQTLLKASCFPANHAALPQVLSYFNVRAALPPGWNIRTGPEFPNWTN
# Tests used:
# Assay in all cases: glycan array binding signal (z-score within array); higher = stronger binding
# Details in all cases: glycan notation: IUPAC condensed, linker removed
# [1] = biological target: Fuc(a1-2)Gal(b1-3)GlcNAc6S
# Procedure, shortened: (§1)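 Glycan array binding is given as a within-array Z-score, which can be read as non-binding when negative. The arrays, 3228 of them, came from the Consortium for Functional Glycomics database and were retained only where the protein sequence was available. Z-scores were averaged across arrays of the same protein sequence at different concentrations or buffers and across linkers.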
# [2] = biological target: Fuc(a1-2)Gal(b1-3)[Fuc(a1-4)]GlcNAc(b1-2)Man(a1-3)[Fuc(a1-2)Gal(b1-3)[Fuc(a1-4)]GlcNAc(b1-2)Man(a1-3)]Man(b1-4)GlcNAc(b1-4)GlcNAc
# Procedure, shortened: as §1
# [3] = biological target: Fuc(a1-2)Gal(b1-4)[Fuc(a1-3)]GlcNAc(b1-3)GalNAc
# Procedure, shortened: as §1
# [4] = biological target: Fuc(a1-2)[Gal(a1-3)]Gal(b1-3)GlcNAc(b1-2)Man(a1-3)[Fuc(a1-2)[Gal(a1-3)]Gal(b1-3)GlcNAc(b1-2)Man(a1-6)]Man(b1-4)GlcNAc(b1-4)[Fuc(a1-6)]GlcNAc
# Procedure, shortened: as §1
# [5] = biological target: Fuc(a1-2)[Gal(a1-3)]Gal(b1-4)GlcNAc
# Procedure, shortened: as §1
# [6] = biological target: Fuc(a1-2)[GalNAc(a1-3)]Gal(b1-3)GlcNAc(b1-2)Man(a1-3)[Fuc(a1-2)[GalNAc(a1-3)]Gal(b1-3)GlcNAc(b1-2)Man(a1-6)]Man(b1-4)GlcNAc(b1-4)[Fuc(a1-6)]GlcNAc
# Procedure, shortened: as §1
# [7] = biological target: Fuc(a1-2)[GalNAc(a1-3)]Gal(b1-4)GlcNAc(b1-2)Man(a1-3)[Fuc(a1-2)[GalNAc(a1-3)]Gal(b1-4)GlcNAc(b1-2)Man(a1-6)]Man(b1-4)GlcNAc(b1-4)GlcNAc
# Procedure, shortened: as §1
# [8] = biological target: Fuc(a1-2)[GalNAc(a1-3)]Gal(b1-4)[Fuc(a1-3)]GlcNAc
# Procedure, shortened: as §1
# [9] = biological target: Fuc(a1-3)[Gal(b1-4)]GlcNAc(b1-2)Man
# Procedure, shortened: as §1
# [10] = biological target: Fuc(a1-3)[Gal(b1-4)]GlcNAc(b1-6)[Gal(b1-3)GlcNAc(b1-3)]Gal(b1-4)Glc
# Procedure, shortened: as §1
# [11] = biological target: Gal(a1-3)Gal(b1-3)GlcNAc(b1-2)Man(a1-3)[Gal(a1-3)Gal(b1-3)GlcNAc(b1-2)Man(a1-6)]Man(b1-4)GlcNAc(b1-4)GlcNAc
# Procedure, shortened: as §1
# [12] = biological target: Gal(b1-3)GlcNAc(b1-2)Man(a1-3)[Gal(b1-3)GlcNAc(b1-2)Man(a1-6)]Man(b1-4)GlcNAc(b1-4)[Fuc(a1-6)]GlcNAc
# Procedure, shortened: as §1
# [13] = biological target: Gal(b1-3)GlcNAc(b1-3)Gal(b1-4)GlcNAc(b1-2)Man(a1-3)[Gal(b1-3)GlcNAc(b1-3)Gal(b1-4)GlcNAc(b1-2)Man(a1-6)]Man(b1-4)GlcNAc(b1-4)GlcNAc
# Procedure, shortened: as §1
# [14] = biological target: Gal(b1-3)GlcNAc(b1-6)[Gal(b1-3)]GalNAc
# Procedure, shortened: as §1
# [15] = biological target: Gal(b1-3)[Neu5Ac(a2-6)]GalNAc
# Procedure, shortened: as §1
# Gal(b1-4)Glc6S = biological target: Gal(b1-4)Glc6S
# Procedure, shortened: as §1
# [16] = biological target: Gal(b1-4)GlcNAc(b1-2)[Gal(b1-4)GlcNAc(b1-4)]Man(a1-3)[Gal(b1-4)GlcNAc(b1-2)[Gal(b1-4)GlcNAc(b1-6)]Man(a1-6)]Man(b1-4)GlcNAc(b1-4)GlcNAc
# Procedure, shortened: as §1
# [17] = biological target: Gal(b1-4)GlcNAc(b1-2)[Gal(b1-4)GlcNAc(b1-6)]Man(a1-6)[Gal(b1-4)GlcNAc(b1-2)Man(a1-3)]Man(b1-4)GlcNAc(b1-4)[Fuc(a1-6)]GlcNAc
# Procedure, shortened: as §1
# [18] = biological target: Gal(b1-4)GlcNAc(b1-3)Gal(b1-4)GlcNAc(b1-2)Man(a1-3)[Gal(b1-4)GlcNAc(b1-3)Gal(b1-4)GlcNAc(b1-2)Man(a1-6)]Man(b1-4)GlcNAc(b1-4)GlcNAc
# Procedure, shortened: as §1
# [19] = biological target: Gal(b1-4)GlcNAc(b1-3)Gal(b1-4)GlcNAc(b1-3)Gal(b1-4)GlcNAc(b1-2)Man(a1-3)[Gal(b1-4)GlcNAc(b1-3)Gal(b1-4)GlcNAc(b1-3)Gal(b1-4)GlcNAc(b1-2)Man(a1-6)]Man(b1-4)GlcNAc(b1-4)GlcNAc
# Procedure, shortened: as §1
# [20] = biological target: Gal(b1-4)GlcNAc(b1-3)Gal(b1-4)GlcNAc(b1-3)Gal(b1-4)GlcNAc(b1-2)Man(a1-3)[Gal(b1-4)GlcNAc(b1-3)Gal(b1-4)GlcNAc(b1-3)Gal(b1-4)GlcNAc(b1-2)Man(a1-6)]Man(b1-4)GlcNAc(b1-4)[Fuc(a1-6)]GlcNAc
# Procedure, shortened: as §1
# [21] = biological target: Gal(b1-4)GlcNAc(b1-3)Gal(b1-4)GlcNAc(b1-3)Gal(b1-4)GlcNAc(b1-3)Gal(b1-4)GlcNAc(b1-2)Man(a1-3)[Gal(b1-4)GlcNAc(b1-3)Gal(b1-4)GlcNAc(b1-3)Gal(b1-4)GlcNAc(b1-3)Gal(b1-4)GlcNAc(b1-2)Man(a1-6)]Man(b1-4)GlcNAc(b1-4)[Fuc(a1-6)]GlcNAc
# Procedure, shortened: as §1
# [22] = biological target: Gal(b1-4)GlcNAc(b1-3)Gal(b1-4)GlcNAc(b1-3)Gal(b1-4)GlcNAc(b1-3)Gal(b1-4)GlcNAc(b1-3)Gal(b1-4)GlcNAc(b1-2)Man(a1-3)[Gal(b1-4)GlcNAc(b1-3)Gal(b1-4)GlcNAc(b1-3)Gal(b1-4)GlcNAc(b1-3)Gal(b1-4)GlcNAc(b1-3)Gal(b1-4)GlcNAc(b1-2)Man(a1-6)]Man(b1-4)GlcNAc(b1-4)[Fuc(a1-6)]GlcNAc
# Procedure, shortened: as §1
# [23] = biological target: Gal(b1-4)GlcNAc(b1-3)Gal(b1-4)GlcNAc(b1-3)[Gal(b1-4)GlcNAc(b1-3)Gal(b1-4)GlcNAc(b1-6)]GalNAc
# Procedure, shortened: as §1
binder,measurement,setting,value
B1,glycan array binding signal (z-score),[1],-0.282
same,glycan array binding signal (z-score),[2],3.69
same,glycan array binding signal (z-score),[3],0.251
same,glycan array binding signal (z-score),[4],0.259
same,glycan array binding signal (z-score),[5],-0.77
same,glycan array binding signal (z-score),[6],3.9
same,glycan array binding signal (z-score),[7],-0.08
same,glycan array binding signal (z-score),[8],-0.654
same,glycan array binding signal (z-score),[9],-0.565
same,glycan array binding signal (z-score),[10],-0.826
same,glycan array binding signal (z-score),[11],-0.093
same,glycan array binding signal (z-score),[12],-0.42
same,glycan array binding signal (z-score),[13],3.58
same,glycan array binding signal (z-score),[14],-0.511
same,glycan array binding signal (z-score),[15],0.089
same,glycan array binding signal (z-score),Gal(b1-4)Glc6S,-0.06
same,glycan array binding signal (z-score),[16],3.51
same,glycan array binding signal (z-score),[17],4.49
same,glycan array binding signal (z-score),[18],6.35
same,glycan array binding signal (z-score),[19],4.18
same,glycan array binding signal (z-score),[20],1.76
same,glycan array binding signal (z-score),[21],2.28
same,glycan array binding signal (z-score),[22],0.375
same,glycan array binding signal (z-score),[23],4.08
